Assay in all cases: NCI-60 one-dose screen, 48 h (100 = growth as untreated, 0 = no growth, -100 = all killed)
Settings in all cases: 10 µM unless noted

The test system of test [1] is T-47D breast.
Test [2] has as its system BT-549 breast.
Test [3] has as its system MDA-MB-435 melanoma.
Test [4] relates to SW-620 colon.
Test [5] has as its system MCF7 breast.
In test [6] the test system is HCT-116 colon.
Test [7] concerns HCC-2998 colon.
The subject of test [8] is KM12 colon.

About 83,000 compounds went through this panel and 20% of them were active in at least one assay; those are over-represented in the sample as a whole.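 Compound tested at a single concentration for 48 hours in 96-well plates; a percent growth value below 10 was scored as active.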 A number with no mark means an inactive call. Calls of active or inactive are those of the source.

For the molecule `O=C(Nc1ncc(Cc2ccccc2)s1)c1cc(-c2ccccc2)nc2ccccc12`, the growth in test [1] was 91.7%; in test [2] it was 99.3%; in test [3], 104%; in test [4], 96.2%; in test [5], 91.1%; in test [6], 95.3%. Moreover, the results for the growth in test [7] and in test [8] were 99.2% and 105%, respectively.
`O=C1c2c(c3c4cc(F)ccc4oc3c3[nH]c4ccccc4c23)C(=O)N1O`: the growth in test [1] is 5.76% (active); in test [2], 44.8%; in test [3], 48.9%; in test [4], 31.6%; in test [5], 17.3%; in test [6], 23.4%. Also, the growth in test [7] was 70.3%; in test [8], 39.5%.
Turning to `Cn1cc(-c2csc(-c3cn(C)c4ccc(F)cc34)n2)c2cnccc21`, the growth is -44.1% (active) in test [1]; 84% in test [2]; -90.7% (active) in test [3]; -67.1% (active) in test [4]; -49.3% (active) in test [5]; -90.3% (active) in test [6]. The growth in test [7] was -78.4% (active); in test [8], 0.588% (active).
On to `O=C(c1ccccc1)[C@@H](c1ccccc1)[C@]1(O)C(=O)Nc2ccccc21`, for which the growth is 85.2% in test [1]; 95% in test [2]; 98.4% in test [3]; 100% in test [4]; 92.4% in test [5]; 96.6% in test [6]. Besides, the growth was 104% in test [7] and 85.5% in test [8].
Turning to `O=C(Nc1ccc2c(c1)-c1ccccc1C2)C1CC(=O)N(c2ccc3c(c2)OCO3)C1` (stereo not given), the growth in test [1] was 52.8% [50 µM]; in test [2], 80.3% [50 µM]; in test [3] it was 70.7% [50 µM]; in test [4] it was 75.2% [50 µM]; in test [5], 65.6% [50 µM]; in test [6], 36.8% [50 µM]. Moreover, the growth was 81% [50 µM] in test [7] and 51.2% [50 µM] in test [8].
For the molecule `COc1ccc(/C=C\c2cc(OC)c(OC)c(OC)c2)cc1OCC(=O)Nc1nc2ccccc2s1`, the growth in test [1] was 18.5%; in test [2] it was 38.7%; in test [3], -2.64% (active); in test [4], 30%; in test [5], 9.7% (active); in test [6], 5.14% (active). Also, the growth was 35.6% in test [7] and 5.76% (active) in test [8].
`C/C=C(/C)C(=O)O[C@@H]1CC(C)(C)CC2C34OC(=O)[C@@]21CC[C@@]3(C)[C@]1(C)CCC2C(C)(C)C(=O)CC[C@]2(C)C1C[C@@H]4O` (stereo not given in full): the growth is 46.8% in test [1]; 43.3% in test [2]; 70.9% in test [3]; 38.8% in test [4]; 66.7% in test [5]; 29.5% in test [6]. For the same molecule, the values for the growth in test [7] and in test [8] were 73.1% and 51.5%, respectively.
For `CN(C)CCOc1nc2c3cc([N+](=O)[O-])ccc3nn2c2ccccc12`, the growth is 46.5% in test [1]; 69.6% in test [2]; 82.4% in test [3]; 20.4% in test [4]; 16.7% in test [5]; 16.7% in test [6]. The growth is 54.6% in test [7] and 41.9% in test [8].
Take `C=C(C)[C@@H]1CC[C@]2(C#N)CC[C@]3(C)[C@H](CC[C@@H]4[C@@]5(C)CCCNC(C)(C)[C@@H]5CC[C@]43C)[C@@H]12`: the growth in test [1] was 78.8%; in test [2] it was 96.1%; in test [3], 44.2%; in test [4] it was 2.83% (active); in test [5] it was 20%; in test [6], 41.6%. In addition, the growth was -40.2% (active) in test [7] and 41% in test [8].
Regarding `CCN(CC)CCCNC(=O)c1c2c(n3ccccc13)C(=O)c1ncccc1C2=O`, the growth in test [1] was -64.4% (active); in test [2] it was -6.67% (active); in test [3], -58.7% (active); in test [4], -47% (active); in test [5], -52.9% (active); in test [6], -70.5% (active). In addition, the growth in test [7] was -72.5% (active); in test [8], -13.2% (active).
In the case of `CNC(=O)c1cc(Oc2ccc3nc(NC(=O)c4cc(C(F)(F)F)cc(C(F)(F)F)c4)sc3c2)ccn1`, the growth in test [1] is 0.372% (active); in test [2], 11.4%; in test [3], 12.1%; in test [4], 40.2%; in test [5], 9.82% (active); in test [6], 12.4%. Besides, the growth is 35.2% in test [7] and 15.5% in test [8].
In the case of `COc1ccc(/C=N\NC(=O)c2ccc3nc(-c4ccc(Cl)cc4)[nH]c3c2)cc1`, the growth was 23.3% in test [1]; 56.9% in test [2]; 68.5% in test [3]; 24.4% in test [4]; 16.7% in test [5]; 19% in test [6]. The values for the growth in test [7] and in test [8] were 51.1% and 17.3%, respectively.
Consider `O=C(Nc1cccc(Cn2c(=O)[nH]c3ccc(Oc4ncccn4)cc3c2=O)c1)c1cccc(Cl)c1`, for which the growth in test [1] was 20.6%; in test [2], 43.8%; in test [3], 42.5%; in test [4] it was 83.3%; in test [5], 40.2%; in test [6], 52.6%. Further, the growth is 84.6% in test [7] and 55% in test [8].
Regarding `C#Cc1cccc(Nc2nc(Cl)nc3cc(NC(=O)CCl)ccc23)c1`, the growth in test [1] is -44.7% (active); in test [2], -89.3% (active); in test [3], -76.7% (active); in test [4], -77.8% (active); in test [5], -49.5% (active); in test [6] it was -90.1% (active). In addition, the growth in test [7] was -84% (active); in test [8], -62.5% (active).
On to `CNC(=O)c1cc(Oc2ccc3nc(NC(=O)NC(C)C)sc3c2)ccn1`, for which the growth in test [1] is 64.3%; in test [2], 86.5%; in test [3], 0.517% (active); in test [4], 53.2%; in test [5], 53.9%; in test [6] it was 57.7%. The growth in test [7] was 79.3%; in test [8], 39.3%.

The values above are taken from PubChem BioAssay (NCI).
